Reference: PubChem BioAssay (NCATS)
Several values for one entry are separate records, joined by “and”; a condition that tells them apart may be missing. Identical values can stand only once. Results filed as inconclusive are left out. Activity calls are given as the source filed them. Calls come from the whole dose curve; as a rule, active = well fitted curve in the direction sought with a large enough effect; inconclusive = small, poorly fitted or top-dose-only effect, or another doubt; inactive = no such curve, though single readings can be large; an effect the other way counts as inactive or inconclusive. *1 amine or outer side, *2 acyl side, *3 side chain or, on linkers, in order; H or OH if unused. Where a SMILES comes first, the peptide text is derived from it. Bridges are numbered along the chain shown (N, C = ends). [ ]: non-standard residue; d: D form. The star is where a group is joined. X5 = NC1=N[C@@H]([C@H](N[*:1])C(=O)[*:2])C[C@H](O)N1; ΔAla(Z-3-ureido) = NC(=O)N/C=C(\N)C(=O)O; β3hOrn = NCCC[C@H](N)CC(=O)*; Dap = NC[C@H](N)C(=O)O

Experiments:
[1] = qHTS Assay for Identifying Gametocytocidal Compounds (AID 743244); note: potency is the fitted concentration of half-maximal effect;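 for max response: actives lower the fluorescent signal which means gametocytes are killed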; conditions: P. falciparum 3D7 stage III-V gametocytes, alamarBlue, 72 h; max response: hits give low values
How it was run: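 Fluorescence at Ex 525/Em 598 nm, recorded 24 h after alamarBlue addition, reports residual metabolic activity of 3D7 gametocytes (stages III–V) following 72 h compound exposure at 37 °C, 5% CO2.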

[2] = qHTS assay to identify small molecule inhibitors of chordoma cells - UCH-1 (AID 1259355); note: nearly all actives have a fitted effect of over 55% in size
How it was run: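 Cells (800/well) were seeded and left overnight at 37 C, 5% CO2, then treated with drugs at 15 concentrations plus a combination mix of auranofin, camptothecin, doxorubicin, rubitecan and topotecan. Viability after 48hr was read by CellTiter-Glo luminescence.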

[3] = qHTS assay to identify small molecule inhibitors of chordoma cells - UCH-2 (AID 1259356); note: series mostly up to about 46 µM
[4] = P-glycoprotein substrates identified in KB-8-5-11 adenocarcinoma cell line, qHTS therapeutic library screen (AID 1346987); conditions: outcome: dose series up to 44.5 µM unless noted; note: series mostly up to about 44 µM; nearly all actives have a fitted effect of over 65% in size
How it was run: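 Steps: plate 500 KB-8-5-11 cells/well in DMEM + 10% FCS (colchicine removed); pin compounds in dose-response; incubate 72 h, 37 degree C, 5% CO2; add CellTiter-Glo, 5 min; read luminescence.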
% is set by controls: 0 for no effect and ±100 for the full control effect.

CCCCCCCCCCCCCCCCCC(=O)OCC(C)O (stereo not drawn)
inactive: max response [1] 2.45% | Potency [2] | Potency [3] | Potency [4]

CCC(=O)OC(OP(=O)(CCCCc1ccccc1)CC(=O)N1C[C@H](C2CCCCC2)C[C@H]1C(=O)O)C(C)C (stereo partly drawn)
inactive: max response [1] 15.3% | Potency [2] | Potency [3] | Potency [4]

CN1C(=O)OC(C)(C)C1=O
inactive: max response [1] 8.47% | Potency [2] | Potency [3] | Potency [4]

CCCCCCCCCCCCCC(=O)OCC(COP(=O)([O-])OCC[N+](C)(C)C)OC(=O)CCCCCCCCCCCCC (stereo not drawn)
inactive: max response [1] 8.75% | Potency [2] | Potency [3] | Potency [4]

CC1C(=O)CC2C3(C)CCC2(C(C)C(=O)O)C(=O)C13 (stereo not drawn)
inactive: max response [1] -7.97% | Potency [2] | Potency [3] | Potency [4]

C=O
inactive: max response [1] 20.4% | Potency [2] | Potency [3] | Potency [4]

CCCCCCCCCCCCCCCCCCCCCC(=O)Nc1ccn([C@@H]2O[C@H](CO)[C@@H](O)[C@@H]2O)c(=O)n1
inactive: max response [1] -10.3% | Potency [2] | Potency [3] | Potency [4]

CC(C)(CO)[C@@H](O)C(=O)NCCC(=O)NCCSSCCNC(=O)CCNC(=O)[C@H](O)C(C)(C)CO
inactive: max response [1] 8.29% | Potency [2] | Potency [3] | Potency [4]

CC1CS(=O)(=O)CCN1/N=C/c1ccc([N+](=O)[O-])o1 (stereo not drawn)
active: Potency [1] 14.1 µM
inactive: Potency [2] | Potency [3] | Potency [4]

O=C[C@H](O)[C@@H](O)[C@@H](O)[C@H](O)CO
inactive: max response [1] -6.65% | Potency [2] | Potency [3] | Potency [4]

O=C(CO)[C@@H](O)[C@H](O)[C@@H](O)C(=O)O
inactive: max response [1] 23.9% | Potency [2] | Potency [3] | Potency [4]

O=C(O)CCCC/C=C(\c1ccccc1)c1cccnc1
inactive: max response [1] 0.181% | Potency [2] | Potency [3] | Potency [4]

COc1ccc(/C=C/C(=O)O)cc1
inactive: max response [1] -1.23% | Potency [2] | Potency [3] | Potency [4]

NC[C@H]1O[C@H](O[C@H]2[C@H](O)[C@@H](O[C@H]3O[C@H](CO)[C@@H](O)[C@H](N)[C@H]3O)[C@H](N)C[C@@H]2N)[C@H](N)C[C@@H]1O
inactive: max response [1] -3.45% | Potency [2] | Potency [3] | Potency [4]

CO/N=C(\C(=O)N[C@@H]1C(=O)N2C(C(=O)O)=C(CSc3nnnn3C)CS[C@H]12)c1csc(N)n1
inactive: max response [1] 2.87% | Potency [2] | Potency [3] | Potency [4]

C[N+]1(C)[C@@H]2CC(OC(=O)C(O)(c3cccs3)c3cccs3)C[C@H]1[C@@H]1O[C@@H]12 (stereo partly drawn)
inactive: max response [1] 8.38% | Potency [2] | Potency [3] | Potency [4]

O=C1CCC(c2ccccc2)(C2CCN(Cc3ccccc3)CC2)C(=O)N1 (stereo not drawn)
inactive: max response [1] 0.775% | Potency [2] | Potency [3] | Potency [4]

NC(N)=NCC1COC2(CCCCC2)O1 (stereo not drawn)
inactive: max response [1] 9.74% | Potency [2] | Potency [3] | Potency [4]

FC(F)(F)C(F)(F)C(F)(F)C(F)(F)C(F)(F)C(F)(F)F
inactive: max response [1] 13.2% | Potency [2] | Potency [3] | Potency [4]

CN[C@@H]1[C@@H](O)[C@@H](O[C@@H]2[C@@H](O)[C@H](OC3OC(CN)=CCC3N)[C@@H](N)C[C@H]2N)OC[C@]1(C)O (stereo partly drawn)
inactive: max response [1] -3.17% | Potency [2] | Potency [3] | Potency [4]

Cc1ncc(C[n+]2csc(CCOP(=O)(O)OP(=O)(O)O)c2C)c(N)n1
inactive: max response [1] 0.908% | Potency [2] | Potency [3] | Potency [4]

O=C(OC[C@H]1O[C@](O)(COC(=O)c2cccnc2)[C@@H](OC(=O)c2cccnc2)[C@@H]1OC(=O)c1cccnc1)c1cccnc1
inactive: max response [1] -9.26% | Potency [2] | Potency [3] | Potency [4]

CC(=O)Oc1cc(C(F)(F)F)ccc1C(=O)O
inactive: max response [1] 17% | Potency [2] | Potency [3] | Potency [4]

CCOc1ccc(S(=O)(=O)O)c2cccnc12
inactive: max response [1] 1.62% | Potency [2] | Potency [3] | Potency [4]

O=C1c2ccccc2C(=O)C1c1ccc(Cl)cc1
inactive: max response [1] 13.7% | Potency [2] | Potency [3] | Potency [4]

CC1CC(O)CC(C)(C)C1 (stereo not drawn)
inactive: max response [1] -5.15% | Potency [2] | Potency [3] | Potency [4]

NC(N)=NCC1COc2ccccc2O1 (stereo not drawn)
inactive: max response [1] -11.6% | Potency [2] | Potency [3] | Potency [4]

Cc1cc2nc3c(=O)[nH]c(=O)nc-3n(C[C@H](O)[C@H](O)[C@H](O)COP(=O)(O)OP(=O)(O)OC[C@H]3O[C@@H](n4cnc5c(N)ncnc54)[C@H](O)[C@@H]3O)c2cc1C
inactive: max response [1] -3.17% | Potency [2] | Potency [3] | Potency [4]

CNC(=O)c1c(I)c(C(=O)NCC(=O)Nc2c(I)c(C(=O)O)c(I)c(C(=O)NCCO)c2I)c(I)c(N(C)C(C)=O)c1I
inactive: max response [1] 1.95% | Potency [2] | Potency [3] | Potency [4]

CC(C)CN(C[C@@H](OP(=O)(O)O)[C@H](Cc1ccccc1)NC(=O)O[C@H]1CCOC1)S(=O)(=O)c1ccc(N)cc1
inactive: max response [1] -7.76% | Potency [2] | Potency [3] | Potency [4]

NCCC[C@H](N)CC(=O)N[C@H]1CNC(=O)[C@H]([C@H]2C[C@H](O)NC(N)=N2)NC(=O)/C(=C/NC(N)=O)NC(=O)[C@H](CO)NC(=O)[C@H](CO)NC1=O (β3hOrn-[Dap]SS[ΔAla(Z-3-ureido)][X5]; lactam 1-C)
inactive: max response [1] 13.7% | Potency [2] | Potency [3] | Potency [4]

Nc1nc(=O)n([C@@H]2CS[C@H](CO)O2)cc1F
inactive: max response [1] 4.32% | Potency [2] | Potency [3] | Potency [4]

CCN(CC)CCOC(=O)c1cccnc1
inactive: max response [1] 6.67% | Potency [2] | Potency [3] | Potency [4]

CN(Cc1ccccc1)Cc1ccccc1
inactive: max response [1] 1.68% | Potency [2] | Potency [3] | Potency [4]

NCC(O)CC(=O)O (stereo not drawn)
inactive: max response [1] 10.8% | Potency [2] | Potency [3] | Potency [4]

CC(=O)N[C@@H](C=O)[C@@H](O)[C@H](O)[C@H](O)CO
inactive: max response [1] 11.4% | Potency [2] | Potency [3] | Potency [4]

Nc1nc2c(c(=O)[nH]1)N(C=O)C(CNc1ccc(C(=O)N[C@@H](CCC(=O)O)C(=O)O)cc1)CN2 (stereo partly drawn)
inactive: max response [1] 8.32% | Potency [2] | Potency [3] | Potency [4]

O=P(O)(O)OC[C@H]1O[C@](O)(COP(=O)(O)O)[C@@H](O)[C@@H]1O
inactive: max response [1] 2.17% | Potency [2] | Potency [3] | Potency [4]

CC(=O)N=c1sc(S(N)(=O)=O)nn1C
inactive: max response [1] 3.69% | Potency [2] | Potency [3] | Potency [4]

CC(=O)OCC(=O)[C@@]1(O)CC[C@H]2[C@@H]3CCC4=CC(=O)CC[C@]4(C)C3=CC[C@@]21C
inactive: max response [1] -8.18% | Potency [2] | Potency [3] | Potency [4]

C[C@@H]1O[C@@H](OC[C@H]2O[C@@H](Oc3c(-c4ccc(OCCO)c(OCCO)c4)oc4cc(OCCO)cc(O)c4c3=O)[C@H](O)[C@@H](O)[C@@H]2O)[C@H](O)[C@H](O)[C@H]1O
inactive: max response [1] 6.8% | Potency [2] | Potency [3] | Potency [4]

NC(=O)[C@@H]1C[C@]2(NC(=O)NC2=O)c2cc(F)ccc2O1
inactive: max response [1] -13.1% | Potency [2] | Potency [3] | Potency [4]

CCCOC(=O)c1ccccc1O
inactive: max response [1] -13% | Potency [2] | Potency [3] | Potency [4]

C(=C\c1ccncc1)/c1ccccc1
inactive: max response [1] 1.05% and -0.436% | Potency [2] | Potency [3] | Potency [4]

O=C(/C=C/c1cccc(F)c1)NC1CC1
inactive: max response [1] -1.6% | Potency [2] | Potency [3] | Potency [4]

CC(C)(C)c1ccc2c(S(=O)(=O)O)c(C(C)(C)C)ccc2c1
inactive: max response [1] 10.3% and 35.8% | Potency [2] | Potency [3] | Potency [4]

O=C(O)COc1ccc(CCNS(=O)(=O)c2ccccc2)s1
inactive: max response [1] -5.07% | Potency [2] | Potency [3] | Potency [4]

Cc1nc(NS(=O)(=O)c2ccc(N)cc2)nc(C)c1Br
inactive: max response [1] 21.7% | Potency [2] | Potency [3] | Potency [4]

COc1cc2c(cc1OC)[C@@H](Cc1cc(OC)c(OC)c(OC)c1)[N+](C)(CCCOC(=O)CC/C=C/CCC(=O)OCCC[N+]1(C)CCc3cc(OC)c(OC)cc3[C@H]1Cc1cc(OC)c(OC)c(OC)c1)CC2 (stereo partly drawn)
inactive: max response [1] 7.25% and 6.59% | Potency [2] | Potency [3] | Potency [4]

CC(CCc1ccc(O)cc1)NCC(O)c1ccc(O)cc1 (stereo not drawn)
inactive: max response [1] 16.5% | Potency [2] | Potency [3] | Potency [4]

CC(=NCc1ccccc1)c1ccccc1O
inactive: max response [1] -2.19% | Potency [2] | Potency [3] | Potency [4]

NC(=O)Oc1ccc(Cc2ccccc2)cc1
inactive: max response [1] -7.34% | Potency [2] | Potency [3] | Potency [4]
